# Test results as given in the supplement of paper PMC3334620.
# The full ranking holds about 33,000 sequences; the median of “E-score (-0.5 to 0.5)” is about -0.012, and the highest 2% start at about 0.29. Many of the other results were omitted from the sample, so the highest values are more common in it than they were.
# Molecular target: T1, Ybr033w (UniProt P38073)
# T1 sequence: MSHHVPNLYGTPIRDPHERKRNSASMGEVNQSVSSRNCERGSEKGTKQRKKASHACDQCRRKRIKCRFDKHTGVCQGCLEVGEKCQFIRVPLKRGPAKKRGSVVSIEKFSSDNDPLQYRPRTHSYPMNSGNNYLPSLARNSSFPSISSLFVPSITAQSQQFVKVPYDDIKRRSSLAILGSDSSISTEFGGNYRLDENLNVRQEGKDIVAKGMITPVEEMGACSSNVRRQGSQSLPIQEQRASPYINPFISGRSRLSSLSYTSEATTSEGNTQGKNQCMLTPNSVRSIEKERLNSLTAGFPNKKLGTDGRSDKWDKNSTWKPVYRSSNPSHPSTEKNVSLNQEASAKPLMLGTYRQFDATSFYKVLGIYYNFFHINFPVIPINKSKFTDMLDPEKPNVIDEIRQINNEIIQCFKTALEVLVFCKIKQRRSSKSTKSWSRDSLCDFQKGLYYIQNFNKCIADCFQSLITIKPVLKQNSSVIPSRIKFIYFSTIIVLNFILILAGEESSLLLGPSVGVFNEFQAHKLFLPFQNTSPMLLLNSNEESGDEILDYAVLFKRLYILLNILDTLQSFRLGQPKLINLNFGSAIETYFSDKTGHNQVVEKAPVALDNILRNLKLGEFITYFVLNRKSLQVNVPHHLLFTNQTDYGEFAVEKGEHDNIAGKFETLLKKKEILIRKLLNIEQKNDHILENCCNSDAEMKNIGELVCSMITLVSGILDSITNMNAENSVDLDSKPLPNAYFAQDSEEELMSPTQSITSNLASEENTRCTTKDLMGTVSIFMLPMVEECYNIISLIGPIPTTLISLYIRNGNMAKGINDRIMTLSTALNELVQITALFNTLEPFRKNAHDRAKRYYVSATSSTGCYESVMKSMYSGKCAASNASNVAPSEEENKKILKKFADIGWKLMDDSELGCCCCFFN
# Assay: PBM E-score (8-mer binding enrichment) (E-score (-0.5 to 0.5)); higher = stronger / more preferred TF binding
# Settings: protein concentration: 200 nM; construct: GST-full length
# Description: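 Universal 'all 10-mer' protein binding microarrays (Agilent AMADID 015681) probed with GST-tagged S. cerevisiae TFs (full-length or DBD) made by in vitro transcription/translation (PURExpress), about 100-200 nM. Bound TF was detected with fluorescent anti-GST. Each ungapped 8-mer (which stands for itself and its reverse complement) is scored by the PBM enrichment score (E-score), a modified Wilcoxon-Mann-Whitney statistic from -0.5 to +0.5, computed with the Universal PBM Analysis Suite. Scale: above 0.35 generally sequence-specific binding.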
row,Sequence,PBM E-score
1,CTTGTGCC,-0.354
2,ACAAAAAA,0.18
3,CAATATCA,0.171
4,AACGGCTC,-0.0166
5,TGAATAAA,0.195
6,AATACAAA,0.302
7,CTAATATC,0.196
8,CAGCATAG,-0.0334
9,GAAAAACC,0.386
10,AATAATTG,0.256
11,CCGCTCAG,-0.111
12,GATATATC,0.226
13,GATATTAC,0.31
14,CGTCCCTC,-0.217
15,CCGGAAGG,0.0448
16,GTCTATCA,0.0657
17,TGATATAA,0.179
18,ACTCCTCA,-0.135
19,AATGCATT,0.31
20,GAAAATTA,0.331
21,GCGGATTA,0.285
22,CGTAGATA,0.0341

row,Sequence,PBM E-score
1,AAACTGGA,0.0838
2,ATTTACAG,0.149
3,GTCTTTGA,-0.0431
4,CGAGGTAA,-0.0143
5,AGTCAAAT,0.188
6,ATTATTAC,0.343
7,GGAAATCC,-0.00538
8,GTTAAAGA,0.182
9,GGTAAATA,0.225
10,AGTCCAGC,-0.114
11,ATTCTGGC,-0.217
12,ATATCCAC,0.145
13,ATCTTTAC,0.203
14,CAGGAGGC,-0.202
15,AATAAACT,0.221
16,AAAGGAAT,0.0153
17,AATAGGGG,-0.0543
18,ACAAATTA,0.328
19,AGGTGTAC,0.0056
20,GGGTATGA,0.0197
21,GATCTTCC,0.33
22,GGGGAGGA,-0.205

row,Sequence,PBM E-score
1,GAAAGTTC,-0.0203
2,ACAATTTA,0.225
3,GTTTGATA,0.177
4,CTGATAAG,0.126
5,ACCTAGCA,0.0895
6,AGAAATAG,0.227
7,AATATACT,0.279
8,GACCATTA,0.2
9,CGACGGTA,-0.0307
10,AAACACCC,0.0312
11,AACTATAC,0.151
12,ATACGTAT,0.207
13,AGTACAAT,0.302
14,ACTTTTAC,0.327
15,ATAATTTC,0.314
16,ACACGTGT,-0.0649
17,TAGATTAA,0.312
18,CGTTATGC,0.0079
19,ATAATATG,0.273
20,ATGACAAT,0.293
21,ACTCAACA,0.146
22,CTGGAAAC,-0.0702

row,Sequence,PBM E-score
1,AGTATTAA,0.295
2,ATAAAATC,0.226
3,AAAATGGT,0.319
4,AAGGGGAT,-0.0478
5,CCACGCTC,-0.126
6,GTAATAGA,0.17
7,ATTTCCTC,0.176
8,GGATCAAC,0.369
9,AATTTTTA,0.256
10,AACAATCG,0.0843
11,AGTAATAG,0.218
12,AATATATA,0.277
13,GGACCACA,-0.00774
14,CGGTATGA,0.0788
15,CACCAACC,-0.105
16,GTTCTGCA,-0.173
17,CATTACTC,0.11
18,GATATATA,0.289
19,CTGCACAG,-0.0409
20,CAAAAAAG,0.261
21,CCGCTGCC,-0.418
